Assay outcomes deposited in PubChem BioAssay by National Center for Advancing Translational Sciences (NCATS).
A selection: hits, their analogues and other compounds. The true share with any hit is near 7.3%.
Luc counter – Kinase-Glo luciferase inhibition (counter-screen) | Q27757 | Kinase-Glo luciferase, ATP luminescence, 8 min | Potency, µM (highest dose often 38.3 µM), without a hit: top-dose activity change, negative = inhibition, actives largely listed as inhibitors | 200,000 compounds, 0.28% hits; note: % is set by controls: 0 for no effect and ±100 for the full control effect; nearly all actives have a fitted effect of over 60% in size
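Substrate mix (final 50 mM imidazole pH 7.2, 50 mM KCl, 7 mM MgCl2, 10 uM ATP, 0.01% Tween 20, 0.05% BSA) plus pin-tool compound, then Kinase-Glo detection mix; 8 min ambient, luminescence read.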
ELG1 genotox – inducers of genotoxicity in HEK293T ELG1-luciferase cells | HEK293T ELG1-luciferase reporter, luminescence, 16 h | Potency, µM (doses to about 46 µM), for the others: top-dose activity change, positive = activation, usual class: activators | 330,000 compounds, 1.3% hits; note: % of control where 0% means no effect; nearly all actives have a fitted effect of over 60% in size
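Genotoxicity was scored as increased ELG1-luciferase reporter signal, measured by ONE-Glo luminescence (30 min, room temperature). Compound or vehicle exposure of the HEK293T reporter cells lasted 16 hr at 37°C.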
SMN2 splice up – enhancers of SMN2 splice variant expression. Potency, µM (series often up to 46.1 µM), for the others: top-dose activity change, positive = activation, most hits filed as activators. 210,000 compounds, 2.8% hits. HEK293 SMN2-luciferase splicing reporter, luminescence, 30-36 h; note: % of control where 0% means no effect; nearly all actives have a fitted effect of over 55% in size
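qHTS luciferase splicing reporter: luminescence rises when SMN2 exon 7 is included in transfected HEK293 cells. Compound exposure lasted 30-36 h at 37C, with 4.5 mM final sodium butyrate as control, followed by a ONE-Glo read.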
Rab9 prom act – activates the Rab9 promoter; Huh7 Rab9 promoter-luciferase reporter, luminescence, 24 h; 320,000 compounds, 2.8% hits; AID 485297; Potency, µM (series often up to 9.22 µM), without a hit: at the highest dose activation, negative = inhibition, usual class: activators; note: % of control where 0% means no effect; nearly all actives have a fitted effect of over 60% in size
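Stable Rab9-luc Huh7, 1500 cells/well, 2 h settle; cmpd in DMSO, 24 h, 37 °C/5% CO2; luciferase reagent 10 min RT; luminescence.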
NPC1 prom act – activates the NPC1 promoter | 320,000 compounds, 2.4% hits | Huh7 NPC1 promoter luciferase reporter, 24 h | Potency, µM (doses to about 9.22 µM), for the others: at the highest dose activation, usual class: activators; note: % of control where 0% means no effect; nearly all actives have a fitted effect of over 60% in size
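Luciferase expression driven by the NPC1 promoter was measured in stably transfected Huh7 cells after a 24 h compound incubation, using a luciferase reagent and a luminescence read.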
FLuc counter – inhibits or activates purified firefly luciferase, miR-21 counter-screen | purified FLuc, Km substrates, luminescence inhibition | AID 588342 | 360,000 compounds, 6.9% hits | Potency, µM (highest dose often 57.5 µM), for the others: at the top dose activity change, negative = inhibition, hits mostly inhibitors;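 note: plate controls were vehicle for no effect and reference inhibitor for full effect; nearly all actives have a fitted effect of over 55% in size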
Target sequence (P08659 whole entry, looked up): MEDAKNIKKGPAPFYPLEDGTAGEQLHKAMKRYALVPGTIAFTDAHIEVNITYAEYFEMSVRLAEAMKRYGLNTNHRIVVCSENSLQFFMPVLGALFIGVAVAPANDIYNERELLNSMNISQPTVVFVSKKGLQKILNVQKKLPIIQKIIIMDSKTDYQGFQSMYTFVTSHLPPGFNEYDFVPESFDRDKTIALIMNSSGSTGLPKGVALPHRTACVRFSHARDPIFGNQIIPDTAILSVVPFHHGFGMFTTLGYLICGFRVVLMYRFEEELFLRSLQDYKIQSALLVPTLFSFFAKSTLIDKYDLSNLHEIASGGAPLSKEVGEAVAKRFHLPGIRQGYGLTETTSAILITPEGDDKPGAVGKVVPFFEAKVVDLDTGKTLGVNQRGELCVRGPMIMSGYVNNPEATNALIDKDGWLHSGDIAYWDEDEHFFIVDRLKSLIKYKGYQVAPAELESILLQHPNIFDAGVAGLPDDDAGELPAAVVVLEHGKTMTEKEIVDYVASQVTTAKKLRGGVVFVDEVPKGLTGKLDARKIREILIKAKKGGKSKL
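Purified P. pyralis luciferase (10nM final) with 10uM D-luciferin and 10uM ATP (Km levels) in 50mM Tris acetate pH 7.5, 10mM Mg acetate, 0.01% Tween-20, 0.05% BSA; qHTS 6-point titration, ~60 µM downward; luminescence read.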
The depositor's hits bear a star; ? = inconclusive; nt = no result shown; [ ] = dose if it differs, or a comment. Calls come from the whole dose curve; as a rule, active = well fitted curve in the direction sought with a large enough effect; inconclusive = small, poorly fitted or top-dose-only effect, or another doubt; inactive = no such curve, though single readings can be large; an effect the other way counts as inactive or inconclusive. Potency is the fitted concentration of half-maximal effect.

SMILES	Luc counter	ELG1 genotox	SMN2 splice up	Rab9 prom act	NPC1 prom act	FLuc counter
COC(=O)c1ccc2nc(NC(=O)CN3C(=O)CCC3=O)sc2c1	-5%	4%	7%	3%	-3%	?
Cc1c(CNC2CCCCCC2)c(C(=O)O)c(C)n1Cc1ccc(F)cc1	nt	nt	0%	nt	nt	-1%
CCCCC(=O)Nc1ccc(C(=O)Nc2nc(CC(=O)OCC)cs2)cc1	19%	-1%	-12%	-4%	-3%	19µM*
COc1ccc(OC)c(CN2CCC(C(=O)N3CCOCC3)CC2)c1	11%	0%	8%	-2%	-3%	0%
CNC(=O)C(=O)Nc1nc(C23CC4CC(CC(C4)C2)C3)cs1	5%	13%	nt	3.2µM*	?	-19%
CCOc1ccc(/C=C2\SC(=S)N(N3C(=O)C4CC4C3=O)C2=O)cc1 (centres undefined)	1%	1%	5%	0%	-2%	?
O=C(CCCCn1c(=O)c2ccccc2n(CC(=O)Nc2cccc(F)c2)c1=O)NCc1ccco1	6%	1%	-4%	0%	-3%	-2%
O=C(Nc1ccc(Cl)cc1)ON=C1CCCC1	-4%	?	-5%[1.84 µM]	3.5µM*	16%	17µM*
N#CCCN(Cc1ccccc1)S(=O)(=O)c1cccs1	nt	-3%	nt	-2%	2%	4%
O=c1cc(O)c2sc3nc4c(c(C(F)(F)F)c3c2[nH]1)CCCCC4	nt	2%	nt	5%	-2%	17µM*
O=C(COC(=O)C1CC2C=CC1C2)Nc1ccccc1F (centres undefined)	-9%	?	18%	?	12%	?
Cc1ccc(S(=O)(=O)N2CCC(C(=O)Nc3nnc(-c4ccco4)s3)CC2)cc1	24%	-3%	28%	0%	-1%	1%
Cn1cccc1/C=C1\CC(C(C)(C)C)C/C(=C\c2cccn2C)C1=O (centres undefined)	13%	-14%	-28%	-19%	-23%	-1%
COc1ccc(-c2csc(Nc3ccccn3)n2)cc1OC	nt	2.3µM*	nt	2µM*	1.8µM*	6.7µM*
Cc1cc(C)c(C(=O)Cn2nc(C(=O)O)c3ccccc3c2=O)cc1C	nt	0%	nt	11%	-6%	6µM*
COCCNC(=O)c1cc(-c2cccnc2)nc2ccc(Br)cc12	1%	0%	9%	4%	0%	?
CC(=O)Nc1ccc(NC(=O)Nc2cccc(Cl)c2)cc1	nt	?	nt	28%	29%	?
CCNC(=O)COc1ccc(F)cc1C(=O)c1cnn(-c2ccccc2)c1	nt	6%	nt	2%	1%	0%
CCS(=O)(=O)N1Cc2ccccc2CC1C(=O)Nc1cccc(C)c1 (centres undefined)	0%	15%	?	27%	?	24µM*
O=C(COC(=O)c1ccc(Br)cc1)Nc1cccnc1Cl	nt	4%	nt	-4%	-1%	-3%
O=C(NNS(=O)(=O)c1ccc([N+](=O)[O-])cc1)C(=O)Nc1cccc(C(=O)O)c1	nt	4%	nt	11%	1%	17µM*
CCOC(=O)c1sc2ccccc2c1OC(=O)c1ccc(C)cc1	nt	-12%	nt	-4%	1%	2%
Nc1ccc(-c2nc3ncccc3o2)c(O)c1	nt	?	nt	4µM*	2.8µM*	12µM*
O=C(Nc1ccc(Cc2ccc(NC(=O)C3CC3)cc2)cc1)C1CC1	0%	8%	-25%	-1%	-5%	0%
O=C(CCCN1C(=O)/C(=C/c2ccccc2)SC1=S)Nc1ccc(C(=O)O)c(O)c1	nt	2%	nt	3%	-3%	12µM*
SMILES	Luc counter	ELG1 genotox	SMN2 splice up	Rab9 prom act	NPC1 prom act	FLuc counter
Cc1cc(C(=O)CSc2nc(N)cc(=O)[nH]2)c(C)n1CC1CCCO1 (centres undefined)	nt	-3%	nt	nt	nt	nt
Cc1oc(/N=C/c2ccc(O)cc2O)c(C#N)c1C	-5%	7%	-8%	2%	-3%	17µM*
COc1ccc(C(=O)COC(=O)CCN2C(=O)C3C4CCC(C4)C3C2=O)cc1 (centres undefined)	1%	-19%	-31%	-3%	0%	?
CCOCC(=O)Nc1cccc(-c2nc3cccnc3s2)c1C	nt	0%	nt	1%	13%	17µM*
COc1ccc(NC(=O)Nc2nnc(SCC(=O)Nc3cccc(C)c3C)s2)cc1	nt	nt	nt	nt	nt	0.6µM*
COc1ccc(C(=O)CC(=O)c2ccc(C(C)(C)C)cc2)cc1	-9%	nt	-11%	nt	nt	nt
Cn1c2[n+](c3ccc(Cl)cc3c1=O)Cc1ccccc1-2	nt	0%	nt	1%	-1%	-7%
Fc1ccc(Nc2nc(N/N=C/c3ccco3)nc(N3CCCCC3)n2)cc1	-4%	-14%	-24%	-3%	-8%	27µM*
O=C(Nc1nc2c(F)cccc2s1)C1CC1	nt	10%	nt	?	?	?
Cc1cc(C)cc(C(=O)NCC(=O)OCc2nc(N)nc(Nc3ccccc3C)n2)c1	nt	-2%	nt	-8%	-3%	1%
CC(C)OC(=O)CSc1ncnc2c1cnn2-c1ccccc1	-3%	27%	-14%	20%	2%	8.5µM*
O=C(Nc1ccc([N+](=O)[O-])cn1)c1ccc2c(c1)OCO2	-7%	14%	?	1.6µM*	?	-6%
CCc1ccc(OCC(=O)N/N=C(\C)c2ccc(-n3ccnc3)cc2)cc1	nt	9%	nt	18%	15%	1.3µM*
Cc1ccc2oc(=O)n(CCOc3ccccc3)c2c1	4%	14%	nt	?	8%	?
CCC(C(=O)Nc1ccc2c(c1)OCCO2)n1nnc2ccccc2c1=O (centres undefined)	nt	?	nt	?	3.2µM*	13µM*
COc1ccc(N2Nc3n[nH]c(N)c3N2)cc1	2%	8%	?	?	20%	27µM*
Fc1ccc(-c2nnc(-c3ccc(F)cc3)o2)cc1	nt	?	nt	?	2.8µM*	4.3µM*
CCOc1ccc(/C=C2/SC(=O)NC2=S)cc1	1%	7%	?	?	25%	17µM*
Cc1ccsc1/C=N/Nc1nc(=O)[nH]nc1C	4.5µM*	?	18µM*	2.8µM*	?	?
Cc1nn(C(=O)CNC(=O)c2ccccc2)c(C)c1C	0%	7%	-1%	-11%	-1%	-14%
